“And” between values parts separate entries of the source, which are not always exact repeats. Equal entries are not always repeated. This is part of a sample that, as a whole, favours compounds with a hit. Of some 83,000 tested, about 20% had one in any assay.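 Growth was measured after 48 h exposure to one concentration of compound in 96-well plates. Values under 10 count as active.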 The source made the active and inactive calls.
What follows are compounds tested on HL-60(TB) leukemia (assay: NCI-60 one-dose screen, 48 h (100 = growth as untreated, 0 = no growth, -100 = all killed)). Settings: 10 µM unless noted.

Q: With `Cc1ccc(S(=O)(=O)Nc2cccc(Cn3c(=O)[nH]c4ccc(Oc5ncccn5)cc4c3=O)c2)cc1` as the compound, how does the growth read?
A: 65.3% (inactive)

Q: For `C#CCOc1cccc(Nc2ncnc3ccc(NC(=O)CCl)cc23)c1`, which growth is on record?
A: -58.4% (active)

Q: For `CC(=O)c1c(-c2ccc(OC(F)(F)F)cc2)nc2ccccn12`, which growth is on record?
A: 115% (inactive)

Q: Which growth does the source give for `CN1CCN(c2nc(NCCCCNc3ccnc4cc(Cl)ccc34)c3ccccc3n2)CC1` here?
A: 28.6% (inactive)

Q: How did the growth turn out when `COc1ccc(-c2cc(-c3ccc(Cl)cc3)c(C#N)c(=O)n2CCCCC(=O)Nc2ccccc2N)cc1` was run?
A: 3.34% (active)

Q: For `CCN(CC)CCNC(=O)c1cn2ncnc(Oc3ccc(NC(=O)Nc4ccc(Cl)c(C(F)(F)F)c4)c(F)c3)c2c1C`, which growth is on record?
A: -45% (active)

Q: `CCOC(=O)c1cc2c(n1Cc1ccccc1)-c1oncc1CCC2` was tested. Which growth did it give?
A: 33.9% (inactive)

Q: Which growth does the source give for `CC(=O)Nc1cccc2cc(O)ccc12` here?
A: 114% (inactive) and 76.6% (inactive) and 104% (inactive)

Q: For `CN(C)C(=N)N=C(N)N`, which growth is on record?
A: 98.3% (inactive) and 145% (inactive)

Q: For `Cc1ccc(C2C3CC4CCCCC4N3[C@@]3(C(=O)Nc4cc(Cl)ccc43)C2C(=O)c2nc3ccccc3[nH]2)cc1` (stereo partly specified), which growth is on record?
A: 1.4% (active)

Q: How did the growth turn out when `COc1ccc(N=C2NN=C(c3ccc(F)cc3)CS2)cc1OC` was run?
A: 84.5% (inactive)

Q: With `Cc1ccc(-c2nc3nc(-c4ccc(F)cc4)nc(N4CCNCC4)c3o2)cc1` as the compound, how does the growth read?
A: -69.1% (active)

Q: `COc1ccc(C2=C(c3cc(OC)c(OC)c(OC)c3)C(=O)CC2)cc1` was tested. Which growth did it give?
A: 11.1% (inactive)

Q: How did the growth turn out when `C#CCN(C)Cc1ccccc1` was run?
A: 101% (inactive) and 96.4% (inactive)

Q: How did the growth turn out when `CC1(/C=N/NC(N)=S)NC(=O)NC1=O` (stereo unspecified) was run?
A: 86.8% (inactive)

Q: With `CC(=Nc1ccccc1)C1=C(O)C(Cc2ccc(O)cc2)NC1=O` (stereo unspecified) as the compound, how does the growth read?
A: -51.5% (active)

Q: Which growth does the source give for `COc1cccc(-c2nc3sccn3c2-c2ccnc(NCCCNS(=O)(=O)c3ccccc3)n2)c1` here?
A: 39.9% (inactive)

Q: `COc1ccc(-n2ncn(CCCCCCn3cnn(-c4ccc(OC)cc4)c3=O)c2=O)cc1` was tested. Which growth did it give?
A: 86.7% (inactive)

Q: For `Cc1ccc(Cn2c(N3CCC(C(=O)NCc4cccs4)CC3)nc3ccccc32)cc1`, which growth is on record?
A: -14.4% (active)

Q: Which growth does the source give for `c1ccc(CNCCN(CCNCc2ccccn2)Cc2ccc3ccccc3c2)nc1` here?
A: -34.5% (active)

Q: Which growth does the source give for `CNCCCNCCCCNCCCN1C(=O)c2ccc3c4c(ccc(c24)C1=O)C(=O)N(CCCNCc1ccccc1OC)C3=O` here?
A: 23% (inactive)

Q: Which growth does the source give for `COc1cc(-c2csc(NC(=O)c3cc(-n4cnc(C)c4)cc(C(F)(F)F)c3)n2)cc(OC)c1OC` here?
A: 61% (inactive)

Q: How did the growth turn out when `O=C(CI)NC1Oc2ccccc2-c2oc(=O)c(-c3ccccc3)cc21` (stereo unspecified) was run?
A: -39.3% (active)

Q: With `Fc1ccc(Nc2nc(NCCNc3ccnc4cc(Cl)ccc34)nc(N3CCOCC3)n2)cc1` as the compound, how does the growth read?
A: -6.82% (active)

Q: With `CC(C)C(NC(=O)CN)C(=O)O` (stereo unspecified) as the compound, how does the growth read?
A: 94.9% (inactive) and 98.7% (inactive)

Q: How did the growth turn out when `CC(C)(C)n1cc(-c2ccnc(NCCNS(=O)(=O)c3cccc4ccccc34)c2)c(-c2cccc(F)c2)n1` was run?
A: -52.3% (active)

Q: For `Cc1ccc2oc(=O)cc(-c3nc4ccc([N+](=O)[O-])cc4[nH]3)c2c1`, which growth is on record?
A: 53.1% (inactive)

Q: With `COC(=O)[C@]1(C)CCC[C@]2(C)[C@H]3C[C@H]4C(C(C)C)=C[C@]3(CC[C@H]21)[C@@H]1C(=O)N(CCC#N)C(=O)[C@@H]14` as the compound, how does the growth read?
A: 44.4% (inactive)

Q: `COc1ccc(Cn2c(NCCN=C(N)N)nc(=O)n(Cc3ccc(F)cc3)c2=O)cc1` was tested. Which growth did it give?
A: 94.1% (inactive) and 96.9% (inactive)

Q: For `CC[C@]12CN3CCc4c([nH]c5ccccc45)[C@@](C(=O)OC)(c4cc5c(cc4OC)N(C)[C@H]4[C@@](O)(C(=O)OC)[C@H](OC(C)=O)[C@]6(CC)C=CCN7CC[C@]54[C@@H]76)CC(C3)[C@H]1O2` (stereo partly specified), which growth is on record?
A: -1.28% (active)

Q: For `O=C1C(=O)N(CCCCn2cc(CO)nn2)c2ccccc21`, which growth is on record?
A: 91.9% (inactive)

Q: `CCCCCCCCCCNCCSS(=O)(=O)O` was tested. Which growth did it give?
A: 79% (inactive)

Q: `COc1ccc(-c2cn(-c3cccc(C(=O)/C=C/c4cc(OC)c(OC)c(OC)c4)c3)c(=O)[nH]2)cc1OC` was tested. Which growth did it give?
A: 66.6% (inactive)

Q: With `O=C(CSc1nccc(Nc2ccc(S(=O)(=O)Nc3ccccn3)cc2)n1)c1ccc(Cl)cc1` as the compound, how does the growth read?
A: 95.3% (inactive)

Q: For `O=C(c1ccccc1)C(O)C(Br)(CBr)c1ccccc1` (stereo unspecified), which growth is on record?
A: 65.4% (inactive)

Q: Which growth does the source give for `Cc1cc(N(CCCNc2ccnc3cc(Cl)ccc23)Cc2ccc3c(c2)OCO3)nc(N2CCOCC2)n1` here?
A: -69.7% (active)
